This note sets out measurements from PubChem BioAssay (NCATS).

Assay [1] in a line: Cell Viability - N2a (AID 540).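 Also: plate controls were DMSO alone for no effect and tamoxifen control for full effect; nearly all actives have a fitted effect of over 45% in size.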 Particulars: N2a mouse neuroblastoma cell viability; activity change, negative = cytotoxicity: at 92.2 µM (top of the series). An outline of the steps:
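Cytotoxicity was scored as loss of cellular ATP in N2a cells, a mouse neuroblastoma line. Compounds are applied in a qHTS concentration series for 40 hr at 37 °C.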

The nature of assay [2]: Cell Viability - NIH 3T3 (AID 541).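 Also: plate controls were DMSO alone for no effect and tamoxifen positive control for full effect; nearly all actives have a fitted effect of over 25% in size.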 Particulars: NIH 3T3 cell viability, qHTS; activity change, negative = cytotoxicity: at 92.2 µM (top of the series). Summed up:
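Cells seeded at 1000/well, rested 5 hr at 37 °C, then dosed and incubated 40 hr at 37 °C. CellTiter-Glo added, 20 min room temperature, luminescence read. AC50 by Hill fit.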
For orientation: qHTS replaces the single test concentration by a dilution series.

Assay [3] is described as follows: Cell Viability - HUV-EC-C (AID 542). Also: % is scaled to controls: 0 for no effect and ±100 for the full control effect; nearly all actives have a fitted effect of over 35% in size. Summed up: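 Cells were seeded at 1000 per well and incubated 5 hr at 37 °C before compound addition. After 40 hr at 37 °C, CellTiter-Glo reagent was added for 20 min and luminescence read. AC50 values came from Hill-equation modelling.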
Assay [4] in a line: Cell Viability - H-4-II-E (AID 543). Also: % is scaled to controls: 0 for no effect and ±100 for the full control effect; nearly all actives have a fitted effect of over 35% in size. Summed up: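 Cells seeded at 1500 per well and rested 5 hr; compounds added; 40 hr incubation at 37 °C; CellTiter-Glo added, 20 min at room temperature; luminescence read. Hill-equation fits gave AC50.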
Assay [5] in a line: Cell Viability - SH-SY5Y (AID 544). Also: nearly all actives have a fitted effect of over 55% in size. An outline of the steps: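 Cells were plated at 1500 per well and allowed 5 hr at 37 °C. Compounds were added across a concentration range and incubated 40 hr at 37 °C. CellTiter-Glo was added for 20 min at room temperature before luminescence reading.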
Assay [6] can be described thus: Cell Viability - Renal Proximal Tubule (AID 545). Also: nearly all actives have a fitted effect of over 40% in size. Particulars: renal proximal tubule cells viability, primary cells of rat origin; at 91.7 µM (top of the series). Summed up:
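Rat renal proximal tubule primary cells, 1000/well, exposed to compounds for 40 hr at 37 °C in complete medium; cellular ATP read by CellTiter-Glo luminescence. AC50 from concentration-response fitted with standard Hill equation.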

A short description of assay [7]: Cell Viability - Mesenchymal (AID 546).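 Also: cells exposed to compound for 40 hours before reading.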 Particulars: mesenchymal cells viability, qHTS; activity change, negative = cytotoxicity: at 91.7 µM (top of the series). Summed up: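 In this qHTS cytotoxicity format, glomerulus-derived human mesenchymal kidney cells received compound for 40 hr, then luciferase-based ATP quantitation. Concentration-response data were fitted with the Hill equation.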

Assay [8] can be described thus: Cellular Toxicity (caspase-3) HepG2 (AID 654).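 Also: cells exposed to compound for 16 hours before reading; 0% = DMSO alone and 100% = caspase signal from 100 µM tamoxifen.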 Summed up: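 Caspase 3/7 activation in HepG2 is measured as rising luminescence after a 16 hr treatment at 37 °C. Values are scaled between DMSO basal and 100 uM tamoxifen, and AC50 is fitted with the Hill equation.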
Assay [9] in a line: Cellular Toxicity (caspase-3) Jurkat (AID 655).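 Also: cells exposed to compound for 16 h at 37 °C before reading.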 The conditions noted are these: Jurkat caspase-3 activation, luminescence, DMSO = 0%, tamoxifen = 100%; at 92.2 µM (top of the series). Summed up: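 Jurkat cells (5000/well) in complete medium exposed 16 h at 37 C; caspase-3/7 activity read by Caspase-Glo luminescence after 20 min at room temperature. Normalized to DMSO and 100 uM tamoxifen; AC50 from Hill fits.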

Assay [10] is described as follows: Cellular Toxicity (caspase-3) HUV-EC-C (AID 656). Summed up: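 HUV-EC-C cells (1000/well) in complete medium, compound-treated 16 h at 37 °C; caspase-3/7 activity read by Caspase-Glo 3/7 luminescence. Normalized to DMSO (basal) and 100 uM tamoxifen (100%); AC50 from Hill-equation concentration-response fits.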
Assay [11] can be described thus: Cellular Toxicity (caspase-3) SHSY5Y (AID 657). Summed up:
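SH-SY5Y human neuroblastoma cells, 1500/well, exposed to compound for 16 hours at 37 °C in complete medium. Caspase-3/7 activity read by Caspase-Glo luminescence after 1 hr at room temperature, normalized to DMSO and 10 uM staurosporine; AC50 from Hill fit.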

Assay [12] can be described thus: Cellular Toxicity (caspase-3) BJ (AID 658).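 Also: 0% = DMSO basal and 100% = 10 µM staurosporine.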 An outline of the steps: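 Plated BJ cells (1000/well) rested 5 hr, received compound for 16 hr at 37 °C, then Caspase-Glo 3/7 reagent for 1 hr at room temperature before luminescence reading.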
A short description of assay [13]: Cellular Toxicity (caspase-3) MRC-5 (AID 659).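 Also: 0% = DMSO basal and 100% = 10 µM staurosporine.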 An outline of the steps:
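Apoptosis readout in MRC-5 cells: luciferase light generated after caspase 3/7 cleaves a peptide-aminoluciferin substrate, measured post 16 hr compound incubation at 37 °C.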

Assay [14] is described as follows: Cellular Toxicity (caspase-3) Mesangial (AID 660).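 Also: cells exposed to compound for 16 h before the caspase read.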 Summed up: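 Seed cells derived from normal human renal glomeruli, incubate 5 h, add compounds across concentrations and incubate 16 h at 37 °C. Caspase 3/7 activation is then quantified by luciferase light, with AC50 derived by Hill modeling.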
For assay [15], the target named is Thyroid hormone receptor beta (Homo sapiens) (UniProt P10828). The assay can be described thus: qHTS assay for small molecule antagonists of thyroid hormone receptor beta signaling (AID 588547; active = well fitted inhibition curve with a large enough effect in the signal ratio, with a control signal flat, not every such curve was filed as active; the % refers to the signal ratio;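 also: cells stimulated with 0.4 nM T3 agonist during compound exposure; % is scaled to controls: 0 for no effect and ±100 for the full control effect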). The conditions noted are these: TR-UAS-bla HEK293, beta-lactamase ratio, antagonist mode, 18 h. Summed up: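 TR-UAS-bla GripTite HEK293 cells in 2% charcoal/dextran FBS medium were preincubated 4 h at 37 C, given compound (0.59 nM to 92 uM) plus 0.4 nM T3 (final) for 18 h, then CCF4 for 2 h at RT; Hill fit gave IC50.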

The target in assay [16] is Voltage-gated inwardly rectifying potassium channel KCNH2 (Homo sapiens) (UniProt Q12809). The assay can be described thus: qHTS Assay for Small Molecule Inhibitors of the Human hERG Channel Activity (AID 588834).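 Also: top concentration of the series differs between compounds; % is scaled to controls: 0 for no effect and ±100 for the full control effect; lower thallium flux fluorescence means stronger hERG block; nearly all actives have a fitted effect of over 50% in size.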 Summed up: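 Thallium serves as surrogate for K+ influx through BacMam-delivered hERG in U2OS cells. Compounds are added for about 10 minutes after dye loading; stimulation buffer then starts flux, monitored kinetically on FDSS.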

Assay [17] concerns the target Tumor necrosis factor (Homo sapiens) (UniProt P01375). Put plainly: qHTS assay to identify small molecules that stimulate Tumor Necrosis Factor-alpha (TNF-alpha) secretion (AID 651757; active = well fitted curve in the direction sought with a large enough effect in the signal ratio; the % refers to the signal ratio; also: 0% is about no effect). Summed up: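 Human monocytic THP-1 cells are plated, treated with compound and held at 37 C for 17 hrs. Labeled anti-TNF-alpha antibody mixture is then added; after 3 hr at room temperature, TR-FRET signal reports secreted TNF-alpha.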

The target in assay [18] is Glucocorticoid receptor (Homo sapiens) (UniProt P04150). Put plainly: qHTS assay for small molecule antagonists of glucocorticoid receptor signaling (AID 588533; active = well fitted inhibition curve with a large enough effect in the signal ratio, with a control signal flat, not every such curve was filed as active; the % refers to the signal ratio;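 also: cells stimulated with 2 nM dexamethasone as agonist; % is scaled to controls: 0 for no effect and ±100 for the full control effect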). An outline of the steps:
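Antagonist-mode qHTS: compound titrations added to GRE-bla HeLa cells, then dexamethasone 2 nM final; 18 h, 37 C. CCF4 FRET fluorescence normalized to dexamethasone and DMSO; IC50 from Hill fit.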

Assay [19] addresses Peroxisome proliferator-activated receptor gamma (Homo sapiens) (UniProt P37231). Put plainly: qHTS assay for small molecule antagonists of peroxisome proliferator-activated receptor gamma signaling (AID 588537; active = well fitted inhibition curve with a large enough effect in the signal ratio, with a control signal flat, not every such curve was filed as active; the % refers to the signal ratio;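 also: reporter cells co-stimulated with 50 nM rosiglitazone agonist during compound treatment; % of control where 0% means no effect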). An outline of the steps:
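Compounds are tested as concentration series for inhibition of rosiglitazone-driven (50 nM) reporter expression in GeneBLAzer PPAR-gamma-UAS-bla HEK293 cells. After 16 h at 37 C, CCF4 substrate is added for 2 h at room temperature and blue/green fluorescence is measured.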

Assay [20] in a line: qHTS assay for small molecule activators of the nuclear factor-kappa B (NF-kB) signaling pathway (AID 651749; active = well fitted activation curve with a large enough effect in the signal ratio; the % refers to the signal ratio; also: % of control where 0% means no effect). Particulars: NF-kB-bla ME-180 cells, beta-lactamase FRET ratio, 16 h; hits give high values. Summed up:
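Human ME-180 cervical cells with an NF-kB-bla construct; compounds added via 23 nL pin transfer, DMSO as vehicle; incubation 16 hr. Reporter activity measured by FRET disruption.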

Where “and” joins values, the source holds several entries; their conditions need not be identical. Equal values may be shown once. A number with no mark means an inactive call. Records with an inconclusive call do not appear. Calls of active or inactive are those of the source. Unless noted, calls follow the shape of the dose curve; as a rule, active = well fitted curve in the direction sought with a large enough effect; inconclusive = small, poorly fitted or top-dose-only effect, or another doubt; inactive = no such curve, though single readings can be large; an effect the other way counts as inactive or inconclusive.

Chain of Tumor necrosis factor (Homo sapiens) (P01375 whole entry, looked up): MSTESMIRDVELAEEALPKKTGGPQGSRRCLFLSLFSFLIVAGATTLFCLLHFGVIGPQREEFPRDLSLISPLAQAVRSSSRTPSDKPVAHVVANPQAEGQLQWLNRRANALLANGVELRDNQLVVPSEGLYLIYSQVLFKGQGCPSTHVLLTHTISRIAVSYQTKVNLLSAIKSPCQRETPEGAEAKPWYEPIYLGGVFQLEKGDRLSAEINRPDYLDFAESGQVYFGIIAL
Chain of Glucocorticoid receptor (Homo sapiens) (P04150 whole entry, looked up): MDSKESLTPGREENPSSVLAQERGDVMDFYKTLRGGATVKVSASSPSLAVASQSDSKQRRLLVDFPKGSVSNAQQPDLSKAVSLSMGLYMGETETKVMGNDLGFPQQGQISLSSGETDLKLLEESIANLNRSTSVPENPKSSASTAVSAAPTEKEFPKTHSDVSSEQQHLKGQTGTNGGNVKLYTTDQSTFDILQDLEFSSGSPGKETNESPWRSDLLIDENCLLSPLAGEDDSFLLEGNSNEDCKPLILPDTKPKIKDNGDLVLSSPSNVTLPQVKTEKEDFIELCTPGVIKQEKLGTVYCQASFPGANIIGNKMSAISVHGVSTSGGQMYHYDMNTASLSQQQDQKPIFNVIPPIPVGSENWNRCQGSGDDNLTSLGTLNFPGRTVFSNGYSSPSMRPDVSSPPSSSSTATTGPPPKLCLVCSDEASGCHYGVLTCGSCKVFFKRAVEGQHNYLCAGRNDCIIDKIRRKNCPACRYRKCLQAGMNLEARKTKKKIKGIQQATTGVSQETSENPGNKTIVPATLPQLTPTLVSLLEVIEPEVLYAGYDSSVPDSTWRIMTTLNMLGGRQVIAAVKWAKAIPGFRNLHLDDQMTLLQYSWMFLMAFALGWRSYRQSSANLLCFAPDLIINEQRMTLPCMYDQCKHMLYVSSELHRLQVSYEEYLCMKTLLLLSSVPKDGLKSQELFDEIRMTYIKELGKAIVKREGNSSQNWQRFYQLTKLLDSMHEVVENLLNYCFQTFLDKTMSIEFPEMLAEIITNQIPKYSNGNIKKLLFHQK
Chain of Thyroid hormone receptor beta (Homo sapiens) (P10828 whole entry, looked up): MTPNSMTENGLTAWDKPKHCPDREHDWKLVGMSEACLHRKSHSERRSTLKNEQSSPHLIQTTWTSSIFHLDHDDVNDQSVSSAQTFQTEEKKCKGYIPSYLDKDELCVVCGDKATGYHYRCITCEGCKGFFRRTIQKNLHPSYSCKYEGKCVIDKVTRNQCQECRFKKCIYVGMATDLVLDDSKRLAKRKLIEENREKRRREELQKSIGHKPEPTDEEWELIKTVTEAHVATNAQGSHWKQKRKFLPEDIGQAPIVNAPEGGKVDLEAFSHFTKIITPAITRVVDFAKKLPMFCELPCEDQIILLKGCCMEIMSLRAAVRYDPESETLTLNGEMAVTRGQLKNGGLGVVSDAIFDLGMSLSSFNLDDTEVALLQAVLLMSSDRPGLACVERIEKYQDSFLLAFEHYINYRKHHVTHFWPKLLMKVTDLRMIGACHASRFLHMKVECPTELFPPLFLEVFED
Chain of Peroxisome proliferator-activated receptor gamma (Homo sapiens) (P37231 whole entry, looked up): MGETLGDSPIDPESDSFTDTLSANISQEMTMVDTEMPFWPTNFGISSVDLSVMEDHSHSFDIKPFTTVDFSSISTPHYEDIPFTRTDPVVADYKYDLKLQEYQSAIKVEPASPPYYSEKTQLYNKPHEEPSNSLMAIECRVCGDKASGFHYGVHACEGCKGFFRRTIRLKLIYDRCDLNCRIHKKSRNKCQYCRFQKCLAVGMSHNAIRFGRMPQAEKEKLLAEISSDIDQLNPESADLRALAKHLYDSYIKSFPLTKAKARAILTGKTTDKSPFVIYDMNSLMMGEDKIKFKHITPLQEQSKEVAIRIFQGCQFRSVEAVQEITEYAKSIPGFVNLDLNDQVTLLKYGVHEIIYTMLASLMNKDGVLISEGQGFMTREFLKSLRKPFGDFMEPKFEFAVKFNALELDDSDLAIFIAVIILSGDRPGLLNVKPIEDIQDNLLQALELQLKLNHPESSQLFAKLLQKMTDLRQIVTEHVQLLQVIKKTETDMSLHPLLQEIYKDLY
Chain of Voltage-gated inwardly rectifying potassium channel KCNH2 (Homo sapiens) (Q12809 whole entry, looked up): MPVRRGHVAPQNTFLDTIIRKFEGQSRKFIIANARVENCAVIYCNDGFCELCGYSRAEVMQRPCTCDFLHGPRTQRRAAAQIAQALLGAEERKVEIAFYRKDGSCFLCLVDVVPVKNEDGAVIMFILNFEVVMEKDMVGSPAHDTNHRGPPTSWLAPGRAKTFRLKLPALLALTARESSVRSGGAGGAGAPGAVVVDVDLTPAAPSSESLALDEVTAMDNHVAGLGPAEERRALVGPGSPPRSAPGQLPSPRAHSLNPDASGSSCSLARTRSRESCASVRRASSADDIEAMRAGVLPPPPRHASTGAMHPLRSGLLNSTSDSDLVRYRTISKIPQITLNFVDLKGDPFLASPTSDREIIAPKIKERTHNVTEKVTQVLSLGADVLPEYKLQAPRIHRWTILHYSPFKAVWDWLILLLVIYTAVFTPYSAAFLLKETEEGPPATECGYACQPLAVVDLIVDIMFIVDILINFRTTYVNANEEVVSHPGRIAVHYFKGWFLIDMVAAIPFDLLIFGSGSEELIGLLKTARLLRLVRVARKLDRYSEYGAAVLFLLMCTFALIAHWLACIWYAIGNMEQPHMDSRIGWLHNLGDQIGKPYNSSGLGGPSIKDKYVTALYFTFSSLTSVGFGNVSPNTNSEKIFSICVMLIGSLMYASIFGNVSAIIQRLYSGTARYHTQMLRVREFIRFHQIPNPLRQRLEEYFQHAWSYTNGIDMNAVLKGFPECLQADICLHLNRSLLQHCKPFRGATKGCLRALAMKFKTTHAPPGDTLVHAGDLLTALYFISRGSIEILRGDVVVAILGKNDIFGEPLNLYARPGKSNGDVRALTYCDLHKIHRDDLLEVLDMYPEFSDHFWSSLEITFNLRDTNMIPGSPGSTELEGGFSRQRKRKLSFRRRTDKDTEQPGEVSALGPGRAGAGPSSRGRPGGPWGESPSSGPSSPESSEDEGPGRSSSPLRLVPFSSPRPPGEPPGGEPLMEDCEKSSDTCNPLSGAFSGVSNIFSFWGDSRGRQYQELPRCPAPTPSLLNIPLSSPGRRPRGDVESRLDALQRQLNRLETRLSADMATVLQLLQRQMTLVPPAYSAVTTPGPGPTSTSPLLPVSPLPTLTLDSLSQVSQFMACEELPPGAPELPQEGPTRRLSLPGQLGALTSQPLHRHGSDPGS

Turning to `O[C@@H]([C@H](O)[C@@H](O)CBr)[C@@H](O)CBr`, the activity change, negative = cytotoxicity was 11.7% in [1], 2.79% in assay [6] and 7.81% in assay [7]. Also, the Potency result in assay [2], in assay [4], in assay [5] and in [16] was “inactive” in each case. Also, the molecule was classed as inactive in assay [3], in assay [8], in [10], in [11], in assay [12] and in assay [13]. In addition, the call in assay [14] and in [17] was inactive. The caspase-3 activation in assay [9] is 0.213%. In [15], the activity change % (negative = inhibition) was -6.77%.

As to `CCCCOCCO`, the activity change, negative = cytotoxicity in assay [1] is 6.13% and -1.59%; in assay [6], 5.22% and -6.35%; in [7], 1.27% and 8.74%. The Potency result in assay [2], in assay [4], in assay [5], in assay [18] and in [16] was “inactive” in each case. Moreover, the molecule was classed as inactive in assay [3], in assay [8], in assay [10], in assay [11], in assay [12] and in assay [13]. Besides, the call in [14], in assay [19] and in assay [17] was inactive. Also, the caspase-3 activation in assay [9] is 0.121% and 0.365%. Besides, the activity change % (negative = inhibition) in assay [15] is -4.64% and -15.2%. Further, the activation in assay [20] is 0.401% and -0.541% and 0.482%.

As for `Cc1c(N=C=O)cccc1N=C=O`, the activity change, negative = cytotoxicity was -2.52% in assay [1], 6.1% in assay [6] and -3.51% in assay [7]. The Potency entry in assay [2], in assay [4], in [5], in assay [18] and in [16] was “inactive” throughout. The molecule was called inactive in [3], in [8], in assay [10], in [11], in [12] and in assay [13]. For the same molecule, the call in assay [14], in assay [19] and in assay [17] was inactive. In addition, the caspase-3 activation in [9] was -0.0166%. The activity change % (negative = inhibition) in [15] was 2.21% and -0.0232%. Besides, the activation in assay [20] was -0.751% and -0.0469%.

Regarding `COC(=O)c1ccc(C=O)cc1`, the activity change, negative = cytotoxicity in assay [1] is -4.37%; in assay [2], -110% (active); in assay [6], -14.2%; in [7], -7.99%. Further, the molecule was called inactive in assay [3], in assay [8], in assay [10], in [11], in [12] and in assay [13]. Besides, the result in assay [14], in assay [19] and in assay [17] was inactive. Besides, the Potency result in assay [4], in [5], in [18] and in assay [16] was “inactive” each time. Besides, the caspase-3 activation in assay [9] is 13.7%. Further, the activity change % (negative = inhibition) in assay [15] is 3.66%. The activation in assay [20] was -1.54%.

`C1OCOCO1`: the activity change, negative = cytotoxicity was -19.8% in assay [1], -10.6% in [6] and -5.36% in assay [7]. The Potency result in [2], in assay [4], in [5], in [18] and in [16] was “inactive” in each case. Besides, the molecule was classed as inactive in assay [3], in assay [8], in assay [10], in [11], in assay [12] and in [13]. Further, the molecule was classed as inactive in [14] and in assay [17]. Further, the caspase-3 activation in assay [9] was 2.97%. Moreover, in assay [15], the activity change % (negative = inhibition) is 5.08%. Also, the activation in assay [20] is -1.91%.
